Assay results taken from PubChem BioAssay AID720597 (Broad Institute, 2013).
Entries with a potency or affinity are not part of this list. Calls of active or inactive are those of the source.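 How the source made its calls: active means fitted half-maximal dose no more than twice the top valid tested dose, for compounds that lower signal; inconclusive means fit invalid, or curve flat with activity between -70 and -30; inactive means potency past limit, curve flat within ±30, or signal increasing.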

What follows are compounds tested against NAD-dependent protein deacylase sirtuin-5, mitochondrial (Homo sapiens) (UniProt Q9NXA8) (assay: blockers of sirtuin-5 peptide desuccinylation – biochemical, fluorescence imaging, cherry-pick, set 6, dose response (AID 720597;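 further: lower AMC signal can also come from blocking the trypsin step; 0% = median of neutral control wells and -100% = median of positive control wells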)). Details: Purified SirT5, succinyl-peptide-AMC/trypsin fluorescence; series mostly up to 15 µM; activity change, negative = inhibition: at the top concentration.
Chain of NAD-dependent protein deacylase sirtuin-5, mitochondrial (Homo sapiens) (Q9NXA8 whole entry, looked up): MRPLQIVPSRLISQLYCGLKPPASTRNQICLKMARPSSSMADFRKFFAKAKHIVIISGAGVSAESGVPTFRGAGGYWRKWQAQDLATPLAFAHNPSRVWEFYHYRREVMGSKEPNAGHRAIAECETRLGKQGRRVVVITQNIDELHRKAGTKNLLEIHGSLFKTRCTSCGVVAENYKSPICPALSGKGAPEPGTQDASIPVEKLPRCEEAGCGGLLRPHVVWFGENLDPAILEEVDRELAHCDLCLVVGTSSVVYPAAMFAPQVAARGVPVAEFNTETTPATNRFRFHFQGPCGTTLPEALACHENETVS

Activity change, negative = inhibition, inactive:
C[C@@H]1CN([C@H](C)CO)S(=O)(=O)c2ccc(C#CC3CC3)cc2O[C@H]1CN(C)Cc1ccccc1F 3.77%, C[C@@H]1CN([C@H](C)CO)C(=O)c2c(c3ccccc3n2C)-c2ccccc2CO[C@H]1CN(C)S(=O)(=O)c1ccc(C(F)(F)F)cc1 -8.07%, COCC(=O)N(C)C[C@H]1[C@H](c2ccccc2)[C@@H](CO)N1C(=O)Cc1ccncc1 42.7%, CO[C@H]1CN(C)C(=O)c2cc(NC(=O)NC3CCCCC3)ccc2OC[C@H](C)N(CCc2ccccc2)C[C@@H]1C 3.06%, C[C@@H]1CN([C@H](C)CO)C(=O)c2cccc(NC(=O)CCCCCC(=O)Nc3ccccc3N)c2O[C@H]1CN(C)Cc1ccc(Oc2ccccc2)cc1 -13%, Cc1ccc(S(=O)(=O)N(C)C[C@H]2OCCCC[C@H](C)Oc3ccc(NS(=O)(=O)c4ccc(Cl)cc4)cc3C(=O)N([C@@H](C)CO)C[C@@H]2C)cc1 2.27%, C[C@@H]1CN([C@@H](C)CO)S(=O)(=O)c2ccc(C#CC3CC3)cc2O[C@H]1CN(C)Cc1ccccc1F -14.8%, O=C(C1CCOCC1)N1CC2(C1)[C@@H](c1ccccc1)[C@@H](CO)N2CCC(F)(F)F -9.4%, COc1ccc(NC(=O)Nc2ccc3c(c2)C(=O)N([C@@H](C)CO)C[C@H](C)[C@H](CN(C)Cc2ccc(Cl)c(Cl)c2)O3)cc1 -4.73%, CCNC(=O)C[C@H]1CC[C@@H]2[C@H](COC[C@H](O)CN2C(=O)Nc2ccc(C(F)(F)F)cc2)O1 -20.2%, C[C@@H]1CN([C@H](C)CO)S(=O)(=O)c2ccc(/C=C/c3ccccc3)cc2O[C@@H]1CN(C)Cc1ccccc1 5.76%, C[C@H](CO)N1C[C@H](C)[C@H](CN(C)Cc2ccc(Oc3ccccc3)cc2)Oc2ccc(NC(=O)CCCCCC(=O)Nc3ccccc3N)cc2CC1=O -15.1%, CCCNC(=O)N(C)C[C@@H]1Oc2ncc(Br)cc2C(=O)N([C@H](C)CO)C[C@@H]1C -18.7%, CCN(C[C@@H]1[C@@H](c2ccccc2)[C@H](CO)N1C(=O)C1CC1)C(=O)NC1CCCC1 38.9%, CCC(=O)N(C)C[C@@H]1[C@@H](c2ccc(-c3ccccc3F)cc2)[C@H](CO)N1C(C)=O -1.46%, Cc1noc(C)c1NC(=O)Nc1cccc2c1O[C@@H](CN(C)Cc1ccc(Oc3ccccc3)cc1)[C@@H](C)CN([C@H](C)CO)C2=O -13%, Cc1ccc(S(=O)(=O)N(C)C[C@H]2OCCCC[C@@H](C)Oc3ccc(NS(=O)(=O)c4ccc(F)cc4)cc3C(=O)N([C@@H](C)CO)C[C@H]2C)cc1 -8.24%, COc1ccc(S(=O)(=O)N(C)C[C@H]2Oc3ccc(NC(=O)NC4CCCCC4)cc3C(=O)N([C@@H](C)CO)C[C@@H]2C)cc1 -0.523%, C[C@@H]1CN([C@H](C)CO)S(=O)(=O)c2ccc(C#Cc3ccccc3F)cc2O[C@H]1CN(C)C(=O)c1ccc2c(c1)OCO2 22.1%, C[C@H]1CN([C@@H](C)CO)C(=O)c2cc(NC(=O)C3CC3)ccc2O[C@H]1CN(C)S(=O)(=O)c1cn(C)cn1 -9.34%, COc1ccc(S(=O)(=O)Nc2ccc3c(c2)C(=O)N([C@H](C)CO)C[C@@H](C)[C@H](CN(C)S(=O)(=O)c2ccccc2)OCCCC[C@@H](C)O3)cc1 -23.2%, COc1ccccc1NC(=O)N[C@H]1CC[C@@H](CCNS(=O)(=O)c2ccc(F)cc2)O[C@@H]1CO -3.7%, COc1ccc(S(=O)(=O)N(C)C[C@H]2OCCCC[C@H](C)Oc3ccc(NS(=O)(=O)c4ccc(F)cc4)cc3C(=O)N([C@@H](C)CO)C[C@H]2C)cc1 -27.1%, C[C@H](CO)N1C[C@H](C)[C@@H](CN(C)S(=O)(=O)c2ccccc2)Oc2ccc(NC(=O)Nc3ccc(C(F)(F)F)cc3)cc2CC1=O -26.9%, COc1ccccc1NC(=O)Nc1ccc2c(c1)C(=O)N(C)C[C@H](OC)[C@H](C)CN[C@@H](C)CO2 -29.5%, COc1ccc(NC(=O)N(C)C[C@H]2Oc3ccc(NS(=O)(=O)c4ccc(F)cc4)cc3C(=O)N([C@@H](C)CO)C[C@@H]2C)cc1 30.1%, COc1cccc(CN(C)C[C@@H]2OCc3ccccc3-c3c(n(C)c4ccccc34)C(=O)N([C@H](C)CO)C[C@H]2C)c1 26.3%, C[C@H](CO)N1C[C@H](C)[C@H](CN(C)Cc2ccc(Oc3ccccc3)cc2)Oc2ccc(NC(=O)Cc3ccccc3)cc2C1=O -9.54%
